Measurements taken from paper PMC4552634, “A New Set of Chemical Starting Points with Plasmodium falciparum Transmission-Blocking Potential for Antimalarial Drug Discovery” (PLoS ONE, 2015).
Where two headings read alike, the source gives them in different places. The whole screen tested about 13,000 compounds, of which about 3,200 (25%) showed an effect of 50% or more. The list shows a part of the results.

Tested on: P. falciparum stage V gametocytes
Parameters: BacTiter-Glo ATP luminescence viability of purified stage V gametocytes in 384-well plates, per cent inhibition versus DMSO
Conditions: 48 h, 5 µM, inhibitor

CN(C)C(=O)c1ccc(CN(Cc2ccc3c(c2)OCCO3)Cc2ccc3c(c2)OCO3)cc1 [TCMDC-136612]
% Inhibition: -1.47%

CC(C)CNCc1ccc(-c2cccc(CN(CCN(C)C)C(=O)NCCc3ccccc3)c2)cc1 [TCMDC-140621]
% Inhibition: 102.2%

O=c1cc(NCCCNCc2scc(I)c2I)[nH]c2ccccc12 [TCMDC-140908]
% Inhibition: -12.68%

OC(CNC1CCCCC1)c1ccc(Cl)c(Cl)c1 (stereo not drawn) [TCMDC-123990]
% Inhibition: 75.22%

Cc1cccc2[nH]c(-c3cccc(-c4cccc(NC(=O)CNC(=O)c5ccc(O)cc5)c4)c3)nc12 [TCMDC-136818]
% Inhibition: -5.376%

O=c1cc(NCCCN(Cc2cc3c(Cl)cc(Cl)cc3[nH]2)Cc2cc3c(Cl)cc(Cl)cc3[nH]2)[nH]c2ccccc12 [TCMDC-139849]
% Inhibition: 1.838%

CSc1nccc(-c2ccc(S(=O)(=O)NC3CCC(CN4CCC(c5c[nH]c6ccccc56)CC4)CC3)s2)n1 (stereo not drawn) [TCMDC-131236]
% Inhibition (% Inhibition): 106.4%

O=C(/C=C/c1ccc(Cl)c(Cl)c1)NCCCCN1CCC(c2c[nH]c3ccccc23)CC1 [TCMDC-139333]
% Inhibition: -7.285%

O=C(Nc1ccc(Cl)cc1C(=O)Nc1ccncc1)c1ccc(Cl)cc1Cl [TCMDC-125853]
% Inhibition: 59.79%

O=C(Nc1ccc(-c2cccc(-c3nc4ccc(F)cc4[nH]3)c2)cc1)c1cnn2cccnc12 [TCMDC-136864]
% Inhibition: -12.66%

Cc1sc(C)c(C(F)(F)F)c1CNCCCNc1cc(=O)c2ccccc2[nH]1 [TCMDC-140766]
% Inhibition: -57.97%

CCC(C)CN1C(=O)C(c2ccccc2)(c2ccccc2)N=C1N (stereo not drawn) [TCMDC-136799]
% Inhibition: -2.713%

O=C(/C=C/c1ccc(I)cc1)NCCCCCN1CCC(c2c[nH]c3ccccc23)CC1 [TCMDC-139198]
% Inhibition: 49.23%

CC(Nc1cc(-c2ccccn2)nc(-c2ccccn2)n1)c1ccccc1 (stereo not drawn) [TCMDC-125420]
% Inhibition: 24.2%

COc1ccc(NC(=O)CCNc2ccnc(NCCc3ccc(F)cc3)n2)cc1 [TCMDC-134823]
% Inhibition: 38.74%

Cc1cc(N[C@@H](CC(C)C)C(=O)Nc2ccccc2)nc(Nc2ccccc2)n1 [TCMDC-134743]
% Inhibition: -20.12%

O=C(NCC1CCN(C/C=C/c2ccccc2)CC1)Nc1ccc(Oc2ccccc2)cc1 [TCMDC-139153]
% Inhibition: 95.36%

N#Cc1c(Cl)cccc1Oc1ccc(S(=O)(=O)NC2CCC(CN3CCC(c4c[nH]c5ccccc45)CC3)CC2)cc1 (stereo not drawn) [TCMDC-140175]
% Inhibition (% Inhibition): 1.176%

CCCNc1ccc2nccc(CCN3CCC(NCc4ccc5c(n4)NC(=O)CS5)CC3)c2n1 [TCMDC-141591]
% Inhibition: 39.25%

Cc1c(C(=O)NC2CCC(CN3CCC(c4c[nH]c5ccccc45)CC3)CC2)cnn1-c1c(Cl)cc(Cl)cc1Cl (stereo not drawn) [TCMDC-140357]
% Inhibition: 8.343%

Cc1ccc(CCC(C)NCC(O)c2cccc(Cl)c2)cc1 (stereo not drawn) [TCMDC-131436]
% Inhibition: 13.72%

CC(C)(CNCc1ccc(F)c(F)c1)c1nc(-c2ccc(Cl)c(O)c2)c(-c2ccnc(N)n2)[nH]1 [TCMDC-141163]
% Inhibition: -6.922%

CNC(=O)NC1=NC(C)(C)N(OCCCOc2cc(Cl)c(Cl)cc2Cl)C(N)=N1 [TCMDC-131701]
% Inhibition: 9.937%

CSc1nccc(-c2ccc(S(=O)(=O)NC3CCC(CN4CCC(c5c[nH]c6ccccc56)CC4)CC3)s2)n1 (stereo not drawn) [TCMDC-131237]
% Inhibition (% Inhibition): 110.6%

C=C[C@H]1CN2CC[C@H]1C[C@H]2[C@H](O)c1ccnc2ccc(OC)cc12 [TCMDC-123484]
% Inhibition (% Inhibition): -1.615%

CCC(CC)N1C(=O)C(c2ccccc2)(c2ccccc2)N=C1N [TCMDC-136516]
% Inhibition: -14.59%

CC(=NNC(=S)NC(C)(C)C)c1ccccn1 [TCMDC-137783]
% Inhibition: 15.81%

CCOc1ccc(C(=O)Nc2cc(Cl)ccc2O)cc1Cl [TCMDC-123684]
% Inhibition: -34.32%

CC(C)c1cccc(OCC2CCN(c3ncc(C(=O)NC4CC4)cc3Cl)CC2)c1 [TCMDC-134260]
% Inhibition: -10.41%

C/C(=C\C(=O)NC1CC1)c1ccccc1OCc1ccccc1 [TCMDC-137859]
% Inhibition: -0.1612%

CC(C)(C)c1ccc(CN2CCC(CNC(=O)c3cc(-c4cccc(Cl)c4)cs3)C2)cc1 (stereo not drawn) [TCMDC-134446]
% Inhibition: 98.88%

COc1ccc(-c2cccc(NC(=O)c3cccc(F)c3)c2)cc1CN1CCCN(C)CC1 [TCMDC-132619]
% Inhibition: 89.96%

COc1cc2c(cc1OCCN1CCC(N3CCCC3)CC1)N(C(=O)/C=C/c1ccccc1Cl)CC2 [TCMDC-140968]
% Inhibition: 80.73%

O=C(Nc1ccc(F)cc1)NC1CCN(c2ccnc3cc(Cl)ccc23)CC1 [TCMDC-133570]
% Inhibition: -24.37%

CCCc1cn2c3c(cc(C(=O)N[C@@H](Cc4ccccc4)[C@H](O)CNC4CCCCC4)cc13)N(C)S(=O)(=O)CC2 [TCMDC-135771]
% Inhibition: 15.59%

CCn1c(-c2nonc2N)nc2c(-c3ccccc3)ncc(OCCCCNCCc3ncc[nH]3)c21 [TCMDC-136000]
% Inhibition: 104.7%

CN1CCCN(Cc2ccc(-c3cccc(NC(=O)c4ccc(Cl)cc4)c3)cc2)CC1 [TCMDC-132628]
% Inhibition: 20.29%

COc1cc(NC(=O)/C=C/c2cc(F)cc(F)c2F)cc(OCCN2CCC3(CC2)OCCO3)c1 [TCMDC-140933]
% Inhibition: -20.54%

CCc1ccccc1N1CCN(CCCC(=O)c2ccc(NC(=O)c3cc(Cl)cc(Cl)c3)cc2)CC1 [TCMDC-138229]
% Inhibition: -19.19%

CCC(=O)c1ccc(-c2ccc(=O)n(CC(=O)N(CCN(CC)CC)Cc3ccc(-c4ccc(C(F)(F)F)cc4)cc3)n2)cc1 [TCMDC-141574]
% Inhibition: 82.08%

CC(C)C(=O)Nc1c(F)cc(F)cc1CCc1ccc(O)cc1 [TCMDC-137532]
% Inhibition: 15.35%

CCOC(=O)c1cc(=O)c2ccc(OCC#N)cc2o1 [TCMDC-131302]
% Inhibition: 40.87%

CN1CCN(CC(O)CNC(=O)Nc2ccc(Br)cc2)CC1 (stereo not drawn) [TCMDC-134635]
% Inhibition: 15.1%

COc1ccc(C=CC(=O)NC(=O)c2ccccc2OC(=O)c2ccccc2)cc1OC [TCMDC-125709]
% Inhibition: 14.45%

N#Cc1ccc(N(CCOC(=O)c2ccc(Br)s2)Cc2ccccc2C(F)(F)F)cc1C(F)(F)F [TCMDC-135739]
% Inhibition: 59.47%

CN(C)c1ccc(-c2csc(C(=O)NC3CCN(Cc4ccc(C(C)(C)C)cc4)C3)c2)cc1 (stereo not drawn) [TCMDC-134476]
% Inhibition: 63.77%

O=C(Nc1ccc2c(c1)CCC2)c1cnc(N2CCN(c3ccncc3)CC2)c(Cl)c1 [TCMDC-134596]
% Inhibition: 8.854%

COc1ccc(OCCCON2C(N)=NC(N)=NC2(C)C)cc1 [TCMDC-131727]
% Inhibition: -17.37%

O=C(c1ccc(-c2ccc(-c3nc4cc(C(F)(F)F)ccc4[nH]3)s2)cc1)N1CCN(CCc2ccccc2)CC1 [TCMDC-132482]
% Inhibition: 3.451%

COc1cc(N)cc2sc(N)nc12 [TCMDC-124235]
% Inhibition: -47.26%

CC(C)CCN1CCC(Oc2cccc(NC(=O)c3ccc(C(F)(F)F)cc3)c2)CC1 [TCMDC-133738]
% Inhibition: 13.2%

COc1cccc(NC(=O)Nc2ccc(-c3oc(C(=O)NCC(c4ccccc4)N(C)C)cc3-c3ccncc3)cc2)c1 (stereo not drawn) [TCMDC-135783]
% Inhibition: -10.27%

O=C(Nc1cccc(C(F)(F)F)c1)N1CCOC(CCN2CCC(c3ccccc3)CC2)(c2ccc(Cl)c(Cl)c2)C1 (stereo not drawn) [TCMDC-135345]
% Inhibition: -74.75%

COc1ccc(N2CCN(C(CNC(=O)C3CCCCC3)c3ccc4c(c3)OCO4)CC2)cc1 (stereo not drawn) [TCMDC-124312]
% Inhibition: 30.25%

O=C(NCCc1ccc(O)cc1)n1c2ccccc2c2ccccc21 [TCMDC-138166]
% Inhibition: -0.5781%

CC(C)(C)NC(=O)COC(=O)c1c2c(nc3ccccc13)C(=Cc1ccc3c(c1)OCO3)CCC2 [TCMDC-125143]
% Inhibition: 31.31%

CC(=O)Nc1ccc(COc2ccc(Nc3ccnc4cc(-c5ccccn5)ccc34)cc2)cc1 [TCMDC-138206]
% Inhibition: 116.6%

Cc1cccc2[nH]c(-c3cccc(-c4cccc(NC(=O)CN5CCN(C)CC5)c4)c3)nc12 [TCMDC-136982]
% Inhibition: 18.86%

Cc1ccc(C(=O)Nc2cccc(-c3ccc(N4CCN(C)CC4)nn3)c2)cc1[N+](=O)[O-] [TCMDC-124931]
% Inhibition: 60.61%

CCNc1cc(C(=O)N[C@@H](Cc2ccccc2)[C@H](O)CNC(CC)c2cccc(Cl)c2)cc(N2CCCC2=O)c1 (stereo partly drawn) [TCMDC-135264]
% Inhibition: 64.68%

CC(C)COc1ccc(Cl)cc1Cc1ccc(-c2nc3ccc(Cl)cc3[nH]2)o1 [TCMDC-136546]
% Inhibition: -3.56%

Fc1cc(Cl)ccc1Nc1ccnc(Nc2ccc3cn[nH]c3c2)n1 [TCMDC-138575]
% Inhibition: 13.66%

O=C(Nc1ccc(C(F)(F)F)cc1)c1ccc(S(=O)(=O)NC2CCCN(CC3CCCCC3)C2)cc1 (stereo not drawn) [TCMDC-133678]
% Inhibition: 5.433%

Oc1ccccc1CN1CCN(C(c2ccccc2)c2ccccc2)CC1 [TCMDC-124458]
% Inhibition: 18.52%

Cc1cccc(-c2ccc3c(c2)CC(NCc2cccc(-n4ccnc4)c2)C3)c1 (stereo not drawn) [TCMDC-134831]
% Inhibition: 2.381%

OC(CNc1ccnc(Nc2cccc(Cl)c2)n1)c1cccc(F)c1 (stereo not drawn) [TCMDC-136573]
% Inhibition: -70.46%
